Experimental data as given in PubChem BioAssay (EPA / NIEHS).
Records with an inconclusive call do not appear. The source made the active and inactive calls. Rule for the calls: active = hit-call score of the fitted dose curve at least 0.9, where 1 is the maximum; inconclusive = response in the unintended direction; inactive = score below 0.9.

What follows are molecules tested on sulfotransferase (SULT2A), SULT2A1 (gene 6822) (assay: CLD_SULT2A_48hr: CellzDirect (CLD) Gene Expression Assay for sulfotransferase (SULT2A) at 48 hours (AID 2283710);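 note: hits raise SULT2A1 transcript above the 0.2% DMSO vehicle baseline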).
Experimental: CLD_48hr is a cell-based, multiplexed-readout assay that uses hepatocyte, a human liver primary cell, with measurements taken at 48 hours after chemical dosing in a 96-well plate.CLD_SULT2A_48hr is one of 16 assay component(s) measured or calculated from the CLD_48hr assay. It is designed to make measurements of mRNA induction, a form of inducible reporter, as detected with chemiluminescence signals by Quantitative Nuclease Protection Assay (qNPA) technology.Data from the assay component CLD_SULT2A_48hr was analyzed at the endpoint, CLD_SULT2A_48hr, in the positive analysis fitting direction relative to DMSO as the negative control and baseline of activity. Using a type of inducible reporter, gain-of-signal activity can be used to understand changes in the reporter gene as they relate to the gene SULT2A1. Furthermore, this assay endpoint can be referred to as a primary readout. To generalize the intended target to other relatable targets, this assay endpoint is annotated to the transferase intended target family, where subfamily is sulfotransferase.
Human hepatocyte cultures were treated daily for two consecutive days with fresh dosing solutions containing appropriate concentrations of the 320 ToxCast chemicals (chemical identities were blinded to CellzDirect and other ToxCast collaborators), vehicle control (0.2% DMSO), and positive control inducers as summarized in Table 1. Due to the large number of treatment groups and chemicals examined, the ToxCast chemicals were divided into two groups (spanning two independent cultures of hepatocytes from separate donor preparations (Hu778: ToxCast plates 1 and 2; Hu776: ToxCast plates 3 and 4). Each preparation of human hepatocyte cultures was treated with respective vehicle control, medium only control, set of six positive controls/reference chemicals for the five hepatic receptor pathways, and a subset of eight of the ToxCast chemicals (indoxacarb, pyrithiobac-sodium, norflurazon, cyhalofop-butyl, methomyl, thiram, acetochlor, and propiconazole). These replicate data, coupled with internal replicates designed within the blinded ToxCast chemical library, provided additional data to evaluate interindividual differences between hepatocyte preparations and their potential impact on chemical profiles.Cell morphology and integrity were evaluated using phase-contrast microscopy as an indicator of hepatocyte cell health (Tyson & Green, 1987). Cultures for each treatment group (i.e., media, vehicle [0.2% DMSO], positive control inducers [multiple concentrations], and the ToxCast chemicals [multiple concentrations]) were observed and cell morphology was assessed relative to vehicle control cultures at each harvest time point (0, 6, 24, or 48 h). […] Images were evaluated at the conclusion of the study to assess changes in cell integrity and account for the effects of chemical exposure on uncharacteristic changes in concentration-dependent gene expression profiles. The results from these determinations of apparent cytotoxicity were annotated (yes/no) alongside the corresponding qNPA data for reference.At the conclusion of each treatment period, hepatocyte cultures (96-well) were washed with 1 volume of HBSS, lysed by addition of 25 ul ArrayPlate lysis buffer (HTG, Tucson, AZ), and 70 ul/well of Denaturation Oil, denatured by incubation at 95C for 10 min, and frozen at approximately -70C until analysis by nuclease protection assay (qNPA) (Roberts et al., 2007). For qNPA analysis, cell lysates were thawed at 50C for approximately 30 min, qNPA probes were added, and samples were incubated at 95C for 10 min to begin the detection process by denaturing the target RNA, dissociating the duplexes and secondary structure hybridization. At the conclusion of the hybridization period, S1 nuclease reagent was added to each sample to digest all nonprotected nucleotides at 50C for 60-90 min. […]

| Compound | outcome | AC50 |
| --- | --- | --- |
| COc1cccc(C(=O)NN(C(=O)c2cc(C)cc(C)c2)C(C)(C)C)c1C | inactive | – |
| Nc1c(Cl)cc([N+](=O)[O-])cc1Cl | inactive | – |
| C[Si](Cn1cncn1)(c1ccc(F)cc1)c1ccc(F)cc1 | inactive | – |
| Cc1nn(-c2cc(NS(C)(=O)=O)c(Cl)cc2Cl)c(=O)n1C(F)F | inactive | – |
| CN(C)C(=O)Nc1cccc(C(F)(F)F)c1 | inactive | – |
| CCCSP(=O)(OCC)Oc1ccc(Br)cc1Cl (stereo not given) | inactive | – |
| O=C(O)c1cc(Oc2ccc(C(F)(F)F)cc2Cl)ccc1[N+](=O)[O-] | inactive | – |
| CCCCSP(=O)(SCCCC)SCCCC | – | 33.4 µM (active) |
| CON=C(C(=O)OC)c1ccccc1CON=C(C)c1cccc(C(F)(F)F)c1 | inactive | – |
| CCOC(=O)COc1cc(-c2nn(C)c(OC(F)F)c2Cl)c(F)cc1Cl | inactive | – |
| CCCCN(CC)c1c([N+](=O)[O-])cc(C(F)(F)F)cc1[N+](=O)[O-] | inactive | – |
| CCC(CC)Nc1c([N+](=O)[O-])cc(C)c(C)c1[N+](=O)[O-] | inactive | – |
| CCOP(=S)(OCC)Oc1ccc2c(C)c(Cl)c(=O)oc2c1 | inactive | – |
| CCOP(=O)(NC(C)C)Oc1ccc(SC)c(C)c1 (stereo not given) | inactive | – |
| Cc1cc(C2CC2)nc(Nc2ccccc2)n1 | inactive | – |
| CC(C)=CC1C(C(=O)OCN2C(=O)C3=C(CCCC3)C2=O)C1(C)C (stereo not given) | inactive | – |
| CNc1cnn(-c2cccc(C(F)(F)F)c2)c(=O)c1Cl | inactive | – |
| CCOP(=S)(OCC)Oc1ccc([N+](=O)[O-])cc1 | – | 5.32 µM (active) |
| CCOP(=S)(OCC)SCCSCC | inactive | – |
| CC(C)N(C(=O)SCC(Cl)=C(Cl)Cl)C(C)C | inactive | – |

| Compound | outcome | AC50 |
| --- | --- | --- |
| COc1cc(OC)nc(Sc2cccc(Cl)c2C(=O)O)n1 | inactive | – |
| CCc1cnc(C2=NC(C)(C(C)C)C(=O)N2)c(C(=O)O)c1 (stereo not given) | inactive | – |
| CCOP(=O)(SC(C)CC)N1CCSC1=O (stereo not given) | inactive | – |
| CC(COc1ccc(Oc2ccccc2)cc1)Oc1ccccn1 (stereo not given) | inactive | – |
| C[N+]1(C)CCCCC1 | inactive | – |
| CCCCOC(=O)[C@@H](C)Oc1ccc(Oc2ccc(C#N)cc2F)cc1 | inactive | – |
| C#CCC1=C(C)C(OC(=O)C2C(C=C(C)C)C2(C)C)CC1=O (stereo not given) | inactive | – |
| COc1ccc(C(=CC(=O)N2CCOCC2)c2ccc(Cl)cc2)cc1OC | inactive | – |
| CNC(=O)ON=C(C)SC | inactive | – |
| CC(=NC#N)N(C)Cc1ccc(Cl)nc1 | inactive | – |
| C=C(C)[C@H]1Cc2c(ccc3c2O[C@@H]2COc4cc(OC)c(OC)cc4[C@@H]2C3=O)O1 | inactive | – |
| CCOP(=O)(OCC)Oc1cc(C)nc(C(C)C)n1 | – | 4.2 µM (active) |
| O=[N+]([O-])c1cc(C(F)(F)F)c(Cl)c([N+](=O)[O-])c1Nc1ncc(C(F)(F)F)cc1Cl | inactive | – |
| C#CC(C)(C)NC(=O)c1cc(Cl)cc(Cl)c1 | – | 5.38 µM (active) |
| CCCSP(=O)(OCC)SCCC | inactive | – |
| CCCCOC(=O)c1ccccc1C(=O)O | inactive | – |
| COP(=O)(OC)SCn1c(=O)oc2cc(Cl)cnc21 | inactive | – |
| CCNc1nc(Cl)nc(NC(C)(C)C#N)n1 | inactive | – |
| CCOC(=O)CC(SP(=O)(OC)OC)C(=O)OCC (stereo not given) | inactive | – |
| CC(C)[C@H](C(=O)O[C@H](C#N)c1cccc(Oc2ccccc2)c1)c1ccc(Cl)cc1 | inactive | – |
